Where “and” joins values, the source holds several entries; their conditions need not be identical. Identical values can stand only once. Hit rate of the full screen: of about 370,000 compounds, about 3,100 (0.84%) were called active. No stated cut-off is given here; in the data, active means inhibition above about 9.5%; inactive means the rest. Many of the other results were omitted from the sample, so actives are more common in it than they were.
molecular target: 1-phosphatidylinositol 4,5-bisphosphate phosphodiesterase gamma-1 (Homo sapiens) (UniProt P19174); experiment: PLC-gamma1 enzyme inhibitors, primary screen, biochemical, fluorescence, purified enzyme (AID 720700); details: purified PLC-gamma1, fluorogenic substrate, at 12.2 µM, stronger effect = higher value
Sequence (P19174 whole entry, looked up): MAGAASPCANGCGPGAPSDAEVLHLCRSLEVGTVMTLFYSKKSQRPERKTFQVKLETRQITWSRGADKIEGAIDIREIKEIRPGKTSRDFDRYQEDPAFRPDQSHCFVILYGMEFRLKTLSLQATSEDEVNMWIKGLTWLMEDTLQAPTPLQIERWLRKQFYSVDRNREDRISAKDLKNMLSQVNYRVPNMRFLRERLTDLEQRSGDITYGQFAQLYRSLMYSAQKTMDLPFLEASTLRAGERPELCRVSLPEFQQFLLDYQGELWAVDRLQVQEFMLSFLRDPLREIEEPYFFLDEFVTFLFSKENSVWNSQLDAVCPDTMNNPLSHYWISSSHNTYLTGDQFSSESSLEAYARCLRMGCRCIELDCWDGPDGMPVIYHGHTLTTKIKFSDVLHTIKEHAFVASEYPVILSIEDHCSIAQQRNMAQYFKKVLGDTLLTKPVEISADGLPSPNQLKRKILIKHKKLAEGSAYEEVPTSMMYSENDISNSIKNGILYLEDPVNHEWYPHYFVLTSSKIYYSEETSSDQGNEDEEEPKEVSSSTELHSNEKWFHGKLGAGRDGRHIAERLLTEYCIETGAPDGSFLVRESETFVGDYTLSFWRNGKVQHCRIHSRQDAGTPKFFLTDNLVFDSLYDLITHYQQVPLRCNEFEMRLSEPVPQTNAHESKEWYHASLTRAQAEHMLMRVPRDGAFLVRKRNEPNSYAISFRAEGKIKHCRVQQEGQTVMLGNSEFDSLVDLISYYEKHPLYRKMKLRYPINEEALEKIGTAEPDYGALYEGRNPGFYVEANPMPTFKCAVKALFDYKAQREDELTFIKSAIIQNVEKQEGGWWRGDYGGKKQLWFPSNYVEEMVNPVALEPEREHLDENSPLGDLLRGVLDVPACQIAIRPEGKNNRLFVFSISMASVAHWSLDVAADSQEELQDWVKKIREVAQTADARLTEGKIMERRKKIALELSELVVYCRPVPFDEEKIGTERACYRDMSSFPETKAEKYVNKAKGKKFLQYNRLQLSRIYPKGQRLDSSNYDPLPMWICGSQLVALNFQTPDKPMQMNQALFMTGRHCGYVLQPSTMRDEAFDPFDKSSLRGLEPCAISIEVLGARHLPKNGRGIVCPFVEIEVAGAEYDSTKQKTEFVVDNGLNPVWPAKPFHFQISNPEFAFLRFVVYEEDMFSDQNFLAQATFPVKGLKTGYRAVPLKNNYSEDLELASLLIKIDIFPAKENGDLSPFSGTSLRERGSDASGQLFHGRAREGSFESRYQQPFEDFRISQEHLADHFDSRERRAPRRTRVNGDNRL

Row | SMILES | inhibition
1 | CN(C)CCN(CC1CCCN(Cc2ccccc2F)C1)C(=O)Cc1ccc(F)c(F)c1 (stereo not given) | 1.2% (inactive)
2 | COC(=O)C1=C(c2ccc(F)cc2OCc2ccccc2)C[C@@H]2CC[C@H]1N2C(=O)NCc1ccc(Cl)cc1 | 4.35% (inactive)
3 | Cc1cc(-c2ccc(N)c(C)c2)ccc1N | 2.25% (inactive)
4 | CCN(CC)P(=O)(Oc1cccc(C)c1)N(CC)CC | 7.26% (inactive)
5 | COC(=O)C1=C(c2cccc(OCc3ccccc3)c2)C[C@@H]2CC[C@H]1N2C(=O)NCc1ccc(Br)cc1 | 0.93% (inactive)
6 | O=C(NC1CCCCC1)N1Cc2cc(N3CCCCC3)ccc2-n2nncc2C1 | -5.89% (inactive)
7 | COC(=O)C1=C(c2ccc(-c3ccccc3)c(F)c2)C[C@@H]2CC[C@H]1N2C(=O)NCc1ccc(F)cc1 | 11.8% (active)
8 | CCOC(=O)C(O)(c1ccc(N)c(OC)c1)C(F)(F)F (stereo not given) | 0.45% (inactive)
9 | CC(=O)N1CN2CN(C(C)=O)CC(C(=O)c3ccc(Br)cc3)(C2)C1 | 11.9% (active)
10 | Oc1ccc2c3c1OC1[C@H](O)CC[C@@]4(O)[C@@H](C2)N(CC2CC2)CC[C@]314 (stereo not given in full) | -3.08% (inactive) and -2.01% (inactive)

From PubChem BioAssay AID720700 (The Scripps Research Institute Molecular Screening Center, 2013)
